# Hits are enriched below; roughly 0.94% of the tested compounds scored in any of these assays.
# Mtb hypoxia rep: reduces hypoxia-regulated biosensor signal in M. tuberculosis; fluorescence inhibition, % (no concentration beside the values); M. tuberculosis hypoxia-regulated fluorescent reporter, fluorescence; 300,000 compounds, 0.1% hits; AID 1159583; in the data active means fluorescence inhibition mostly above about 23%, no sharp cut-off; inactive means mostly below about 17%
# SSB-PriA inh: K. pneumoniae PriA-SSBct interaction inhibition. AID 1272365. inhibition, % at 33 µM. AlphaScreen SSBct-PriA binding, biotinylated peptide. 430,000 compounds, 0.6% hits; in the data active means inhibition mostly above about 37%, no sharp cut-off; inactive means mostly below about 20%;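 further: plate controls were negative control peptide for no effect and reference peptide for full effect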
# Vc quorum ag-1: inducers of Vibrio cholerae quorum light production without autoinducers; V. cholerae BH1578 lux reporter, luminescence, 6 h; activation, % at 18.7 µM; 350,000 compounds, 0.16% hits; in the data active means activation mostly above about 9.7%, no sharp cut-off
# MazEF act: MazEF (E. coli) toxin RNase activation; activation, % at 20 µM; 350,000 compounds, 0.32% hits; AID 504720; FAM/BHQ RNA-DNA oligo cleavage fluorescence, 5 h; in the data active means activation above about 50%
# Target sequence (P0AE70 whole entry, looked up): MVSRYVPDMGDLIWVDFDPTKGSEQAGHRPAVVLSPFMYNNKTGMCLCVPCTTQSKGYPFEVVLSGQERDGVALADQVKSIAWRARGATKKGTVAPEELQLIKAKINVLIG
# Vc quorum ag-2: induces V. cholerae light production without autoinducers | AID 602243 | shares compounds with Vc quorum ag-1 | activation, % at 50 µM | V. cholerae BH1578 lux reporter, luminescence, 6 h | 620 tested, under 10 active; call rule not given here
# HeLa tox: HeLa cell viability loss at 24 h. shares compounds with Vc quorum ag-1. CellTiter-Glo ATP luminescence. activity change, negative = cytotoxicity, % at 35 µM. 25 tested, under 10 active;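 active means signal drop with fitted half-maximal concentration at or below twice the highest valid dose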
# Active calls of the source: *; i = inactive; . = not tested or not shown; + = active, no number.
SMILES,Mtb hypoxia rep,SSB-PriA inh,Vc quorum ag-1,MazEF act,Vc quorum ag-2,others
CCc1ccc(C(=O)Nc2nnnn2CC)cc1,.,.,.,.,.,HeLa tox=-5
Cn1cccc1C(=O)OCc1cc(-c2ccco2)on1,3,-7,31*,3,39,
O=C(NCCCN1CCOC(c2ccccc2)C1)C(=O)NCc1ccc2c(c1)OCO2 (stereo not drawn),.,-6,.,.,.,
Cc1ccccc1OC(C)c1nc(-c2ccccc2)no1 (stereo not drawn),-8,-93,12,-8,0,
Oc1ccc(-c2cn3c(n2)SCC3)cc1,6,-30,17*,-6,0,
O=C(COC(=O)c1ccc(Br)cc1)NC1CCCC1,6,-18,131*,5,58,
O=C(NCCC(=O)N1CCCCC1)c1ccc(Br)cc1,-1,2,11,-2,6,
CCOc1ccc(NC(=O)COc2ccccc2)c([N+](=O)[O-])c1,-3,7,2,14,.,
COc1ccc2c(c1OC)C(=O)N(c1nccs1)C2,22,-12,12,0,0,
CC(C)C(NC(=O)c1ccc(S(=O)(=O)N2CCOCC2)cc1)c1nc2ccccc2[nH]1 (stereo not drawn),-1,-11,14,-6,0,
CCCCNC(=O)CC1N=C2c3ccccc3N=C(SCC(=O)Nc3cccc(C)c3)N2C1=O (stereo not drawn),.,-10,i,0,.,
CC1CC(=O)N(CC(=O)Nc2cccc([N+](=O)[O-])c2)c2ccccc2S1 (stereo not drawn),.,12,.,.,.,
COc1ccccc1NC(=O)COC(=O)c1ccc(C)cc1,.,.,.,.,.,HeLa tox=-7
Cc1cc(NC(=O)CS(=O)(=O)c2cn(CC(=O)N3CCCC3)c3ccccc23)no1,.,-14,.,.,.,
CC(=O)Oc1ccc(-c2ccc(C(=O)O)cc2)cc1,.,7,25*,9,0,
CCCc1cc(Nc2ccccc2OCC)n2ncnc2n1,.,-14,3,0,1,
Cc1cc(=O)[nH]c(CN2CCC(c3ccccc3)CC2)n1,-11,-16,.,-5,1,
Cc1ccc(CN2C(=O)CCC2C(=O)NCCN(CC(C)C)CC(C)C)cc1 (stereo not drawn),8,3,12,-3,0,
CC1C/C(=C/c2ccncc2)C(=O)/C(=C/c2ccncc2)C1 (stereo not drawn),.,-4,0,0,.,
COc1ccc(OC)c(-c2n[nH]c(=S)o2)c1,.,7,.,.,.,
O=C(OCc1cc(=O)n2ccsc2n1)c1ccc(OC(F)F)cc1,0,-12,13,2,0,
Cc1ccc(C)c(S(=O)(=O)N2CCN(C(=O)c3n[nH]c(=O)c4ccccc34)CC2)c1,8,-13,32*,2,323,
COC(=O)c1ccc(CSc2nnc3c(Cl)cc(Cl)cn23)o1,2,-10,35*,-25,3,
CC(C)NC(=O)c1ccc(-c2cccc(C(F)(F)F)c2)o1,7,-11,33*,-2,0,
COc1cc(C(=O)Nc2ccncc2)cc(OC)c1OC,17,4,-1,1,.,
SMILES,Mtb hypoxia rep,SSB-PriA inh,Vc quorum ag-1,MazEF act,Vc quorum ag-2,others
O=C(NCc1nc(-c2ccccc2)no1)c1cccs1,11,-12,179*,11,45,
CCOC(=O)N1CCN(c2cc(=O)n(-c3ccc(Cl)cc3)c(=O)[nH]2)CC1,.,-9,.,.,.,
COc1ccc(-c2ccc(-c3nnc(Cc4ccc(OC)c(OC)c4)o3)cc2)cc1,-3,-9,14,-14,0,
COc1ccc(C(=O)Cn2cnc3c(cnn3-c3cccc(Cl)c3)c2=O)cc1,.,-4,.,.,.,
COc1ccccc1NC(=O)CSc1nc2c(cnn2-c2cccc(Cl)c2)c(=O)[nH]1,.,-2,.,.,.,
O=C(CSCc1ccccc1)NCCn1ccnc1-c1ccccn1,.,19,.,.,.,
O=C(CSc1nc(=O)n(CCCO)c2c1CCC2)NCc1ccc(F)cc1,.,-7,.,.,.,
CC[n+]1c(/C=C/c2ccccc2OC)sc2ccccc21,.,4,.,.,.,
COc1ccc(Cl)cc1NC(=O)COC(=O)c1ccc(C)o1,-3,-8,.,7,i,HeLa tox=-7
COC(=O)c1[nH]c2ccc(C)cc2c1NC(=O)Nc1ccc(OC)cc1,.,-7,18*,0,2,
O=C(NC(c1cccnc1)C1CCOCC1)c1ccoc1 (stereo not drawn),.,-1,.,.,.,
COc1ccc(CCNC(=O)C(=O)NCC2CCCN2S(=O)(=O)c2ccc(OC)cc2)cc1 (stereo not drawn),2,-9,29*,-8,0,
Cc1cc(C)cc(NC(=O)Cn2ncn3c(cc4ccccc43)c2=O)c1,-5,-10,18*,-12,1,
O=C(Nc1ccccc1-c1nc2ccccc2o1)c1ccc(F)cc1,.,0,.,.,.,
COC(=O)NCC(OC)c1cccc(OC)c1 (stereo not drawn),.,6,.,.,.,
COc1cccc(Nc2nc(NCCO)c3ccccc3n2)c1,20,-2,40*,3,1,
Nc1cc(Cl)ccc1[C@@H](O)c1ccccc1,.,-11,.,.,.,
c1ccc(-c2sc3ccccc3c2-c2ccc(OCCN3CCOCC3)cc2)cc1,.,11,i,1,.,
COc1ccc(S(=O)(=O)NCC2CCN(S(=O)(=O)c3cccnc3)CC2)cc1F,.,-16,.,.,.,
COc1ccccc1NC(=O)COC(=O)c1cc2ccccc2s1,.,.,.,.,.,HeLa tox=9
CCN(CC1COc2ccccc2O1)C(=S)Nc1ccccc1 (stereo not drawn),8,-1,12,-4,1,
Cc1onc(-c2ccccc2)c1C(=O)n1cccn1,.,-1,22*,7,0,
O=C(Nc1ccccc1N1CCCC1)c1cc(S(=O)(=O)N2CCOCC2)ccc1Cl,12,1,-1,0,.,
O=C(Oc1ccnc2cc(Cl)ccc12)N1CCCC1,.,-20,.,.,.,
O=C(CSc1nncc(=O)[nH]1)Nc1ccccc1F,.,2,.,.,.,
SMILES,Mtb hypoxia rep,SSB-PriA inh,Vc quorum ag-1,MazEF act,Vc quorum ag-2,others
CC(=O)c1cccc(NC(=O)CSc2nc(=O)n(CCCN3CCOCC3)c3c2CCC3)c1,0,0,31*,1,7,
CCOc1ccc(S(=O)(=O)Nc2ccc(C(=O)NCC(c3ccco3)N3CCCCC3)cc2)cc1 (stereo not drawn),-6,2,14,-13,0,
Cc1ccccc1C1CCN(C(=O)CN2C(=O)CCC2=O)CCS1 (stereo not drawn),.,-2,.,.,.,
COC(=O)c1cnn(-c2nc(-c3ccccc3)cs2)c1N,21,-3,70*,-8,0,
Cc1ccc(C(=O)OCC(=O)Nc2ccc(N(C)C)cc2)cc1NC(=O)c1ccco1,.,-2,-1,1,.,
Cc1ccc2nc(-c3ccc(NC(=O)c4coc(NC(=O)C5CC5)n4)cc3)sc2c1,.,-16,.,.,.,
O=C(CSc1ccc(F)cc1)Nc1nnc(-c2ccccc2Cl)o1,.,6,.,.,.,
COc1ccc(NC(=O)C(=O)NCC2CCCN2S(=O)(=O)c2ccc(C)cc2)cc1 (stereo not drawn),5,7,14,.,0,
Cc1cccc(-c2cc3nc4c(c(N5CCC6(CC5)OCCO6)n3n2)CCCC4)c1,11,-18,1,-2,0,
Cc1cccc(NC(=O)c2c(O)c3ccccc3n(C)c2=O)c1,2,-10,70*,10,0,

# Source: PubChem
